Assay results: the supplement of paper PMC6555819

Key:
Assay in all cases: PBM binding z-score (relative to random genomic background probes); higher = stronger binding; sequences stand for … in GC…GCGATTGACAGCGTAGAATGAAGG
[1] = test system: RARb homodimer (NR concentration 270 nM)
Summary of the method: (§1)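 Custom Agilent 4×180K protein-binding microarrays carried double-stranded probes, each with a 34-nt variable region. These regions held direct-repeat seeds, single-nucleotide variants, half-site ablations and random human genomic background sequences. Ligand-free nuclear receptor dimers were incubated on the arrays for 1 h, antibodies against each partner (one per run) detected binding, and scanned fluorescence was regression-normalized. Binding z-scores take the random background probes as reference.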

[2] = test system: RARg:RXRa (NR concentration 270 nM, RXRa partner concentration 90 nM)
Summary of the method: as §1

[3] = test system: RARg homodimer (NR concentration 270 nM)
Summary of the method: as §1

[4] = test system: RXRa DBDmut IVT, anti-RXR (DBD mutation: RXRa K156A/R161A, NR concentration 90 nM)
Summary of the method: as §1

[5] = test system: RXRa homodimer (NR concentration 180 nM)
Summary of the method: as §1

[6] = test system: THRa:RXRa (NR concentration 90 nM, RXRa partner concentration 90 nM)
Summary of the method: as §1

[7] = test system: THRa homodimer (NR concentration 90 nM)
Summary of the method: as §1

[8] = test system: VDR homodimer (NR concentration 270 nM)
Summary of the method: as §1

Sequence	PBM binding z-score [1]	PBM binding z-score [2]	PBM binding z-score [3]	PBM binding z-score [4]	PBM binding z-score [5]	PBM binding z-score [6]	PBM binding z-score [7]	PBM binding z-score [8]
GCGACTGGGGCATCAGCAGGTTAGCATAACTTAA	0.258	0.506	0.0514	-0.821	0.0592	0.204	-0.74	-0.612
CCCGAAAGGTCGGTTGAGGTGAGTATACGGATAA	2.61	2.9	3	0.858	2.41	4.99	1.8	0.636
AGTCAAAGTTCATCTAGCTAACGTAAGATATGCT	3.76	5.27	6	4.58	4.7	1.67	-0.302	4.9
GGAACCAGGGCAAGTTGATAGCAGAGTTTGATGG	1.71	1.17	1.52	1.85	0.254	1	1.21	0.898
CCTACTGGGCCAACAGGTCATTGATATCAACGTT	2.5	2.56	2.13	0.159	1.91	1.63	0.207	0.761
GCGAATGGGGCAAAGCAGGTTACCATAAGGTTGG	1.06	0.565	0.52	-0.201	0.442	3.12	0.0667	-0.552
CTCAAAAGGTCGTGCTCAGGTGAGTATACCAAAC	2.79	5.29	3.99	2.02	4.73	4.13	1.02	0.794
